Assay results: PubChem BioAssay (NCI)
Compounds without any hit were thinned out: in the full panel of roughly 83,000, 20% have a hit.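 Assay: single dose, 48 h. Readout: percent growth (0 = no net growth; negative = cell death). Active: <10.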 Active and inactive are the calls of the source.

These compounds were tested on SNB-19 CNS (assay: NCI-60 one-dose screen, 48 h (100 = growth as untreated, 0 = no growth, -100 = all killed)). Details: 10 µM unless noted.
`NS(=O)(=O)c1ccc(Nc2nc(N/N=C/c3c[nH]c4ccccc34)nc(Nc3ccccc3)n2)cc1` was tested, and the growth was 56.7% (inactive). With `CCc1cccc2c3c(sc12)C(c1ccc(OC)cc1)C(C#N)=C(/N=C/c1ccc(Cl)cc1)O3` (stereo not drawn) the growth was 30.6% (inactive). In the case of `Cn1ccnc1C(=O)/C=C/c1ccc(CNC(=O)c2ccc(F)cc2)cc1`, the growth is reported as 15.6% (inactive). For `N#Cc1cccc(NC(=O)c2cc(-c3ccc(F)cc3F)ccc2O)c1`, the growth was 11.4% (inactive). With `O=S(=O)(NCCCNc1nccc(-c2[nH]c(-c3ccccc3)nc2-c2ccc(Cl)c(O)c2)n1)c1cccc2ccccc12` the growth was 37.8% (inactive). For `CC1(C)[C@@H](O)CC[C@]2(C)[C@H]3CC[C@@H]4[C@H]5[C@H](C(=O)/C=C\c6ccncc6)CC[C@]5(O)CC[C@@]4(C)[C@]3(C)CC[C@@H]12`, the growth was 58.7% (inactive). With `CS(=O)(=O)Nc1cc(-c2ccc3ncc(C#N)c(N[C@H](CO)c4ccccc4)c3c2)cnc1Cl` the growth was 41.7% (inactive). With `O=C(CSc1nc2ccccc2c(=O)n1-c1ccccc1)Nc1ccc(-c2nc3ccc([N+](=O)[O-])cc3[nH]2)cc1` the growth was 81.8% (inactive). In the case of `Oc1cccc2ccc(-c3nnc(SCc4ccc(O)c5ncccc45)n3-c3ccccc3)nc12`, the growth is reported as 9.4% (active). In the case of `C=CCn1c(SCC(=O)Nc2ccc(C(=O)/C=C/c3ccc(C)cc3)cc2)nnc1-c1c[nH]c2ccccc12`, the growth is reported as 87.5% (inactive). `C[C@@H](Nc1c(C#N)cnc2ccc(-c3cnc(Cl)c(NS(C)(=O)=O)c3)cc12)c1ccccc1` was tested, and the growth was 15.7% (inactive). With `CCN(CC)c1ccc(NC2=C(Cl)C(=O)c3nc(C)ccc3C2=O)cc1` the growth was 102% (inactive). `C#Cc1nc(C(=O)NCCC(=O)Nc2ccc(NC(=O)c3ccc(/C=C/C(=O)c4nccn4C)cc3)cc2)cs1` was tested, and the growth was 35.1% (inactive). In the case of `CCN(CC)CCn1c2ccc(O)cc2c2sc3cc(OC)ccc3c(=O)c21`, the growth is reported as 25.7% (inactive). With `CC1(C)CC[C@]2(C(=O)N3CCOCC3)CC[C@]3(C)C(=CC[C@@H]4[C@@]5(C)C/C(=C/c6ccccn6)C(=O)C(C)(C)[C@@H]5CC[C@]43C)[C@@H]2C1` the growth was 88% (inactive). In the case of `Cc1nc(-c2ccccc2O)ccc1C(=O)N=Nc1c(O)[nH]c2ccc(Br)cc12`, the growth is reported as 101% (inactive). In the case of `O=C(CCn1c[n+](CC(=O)c2ccc(-c3ccccc3)cc2)c2ccccc21)Nc1cccc2cccnc12`, the growth is reported as 41.6% (inactive). With `COC(=O)c1[nH]nc2c1C1(C(=O)c3cccc4cccc1c34)C(C#N)=C(N)O2` (stereo not drawn) the growth was 97.2% (inactive). For `N=c1c2cc(-c3ccccc3)oc2ncn1/N=C/c1ccc(Cl)cc1`, the growth was 86.5% (inactive). `Cc1ccc(-n2c(/C=C3\C(=O)Nc4ccccc43)ccc2CO)cc1` was tested, and the growth was 81% (inactive). For `CC(=O)N(C)C1CCc2c(sc(NC(=O)c3ccc(C(C)(C)C)cc3)c2C(N)=O)C1` (stereo not drawn), the growth was 74.7% (inactive). In the case of `CC1(C)[C@@H](O)CC[C@]2(C)[C@H]3CC[C@@H]4[C@H]5[C@H](C(=O)/C=C\c6ccc([N+](=O)[O-])cc6)CC[C@]5(O)CC[C@@]4(C)[C@]3(C)CC[C@@H]12`, the growth is reported as 62.2% (inactive). In the case of `Cc1ccc(NC(=O)CNc2cc(C(N)=O)cc(F)c2C)c(Cl)c1`, the growth is reported as 101% (inactive). With `COc1ccc(N2CCN(C3=C(Cl)C(=O)C(C)=C(C)C3=O)CC2)cc1` the growth was 99.1% (inactive). With `CN1CCN(c2ccc(/C=N/Nc3nc4ccccc4c(=O)n3-c3ccccc3)cc2)CC1` the growth was 105% (inactive). With `COc1cc(-c2nc3sccn3c2-c2ccnc(S(C)(=O)=O)n2)ccc1F` the growth was 92% (inactive). In the case of `Cc1ccc2c(c1)Oc1nc(N)c(C#N)c(N)c1C2Sc1ccc(F)cc1` (stereo not drawn), the growth is reported as -98.2% (active). With `CCCn1cnc2c(c1=N)C(c1ccc(F)cc1)c1sc3c(C)cccc3c1O2` (stereo not drawn) the growth was 22.4% (inactive). `COc1ccc(Cn2cc3c(c2-c2cc(OC)c(OC)c(OC)c2)CCc2c(CN4CCCC4)noc2-3)cc1` was tested, and the growth was 22% (inactive). With `CC1=N[C@@H]2CN(C(=O)OC(C)(C)C)C[C@@H]2n2c1cc1ccccc1c2=O` the growth was 105% (inactive). `COc1cc(OC)cc(C(=O)Nc2cccc(C#Cc3cccc4[nH]nc(N)c34)c2)c1` was tested, and the growth was 57.2% (inactive). In the case of `COc1ccccc1-n1cc(C#N)c(N)c1C(=O)c1ccc(Br)cc1`, the growth is reported as 71.1% (inactive). For `CS(=O)(=O)Nc1cc(-c2ccc3ncc(C#N)c(NCc4cccc(F)c4)c3c2)cnc1Cl`, the growth was 11.9% (inactive).
